# p53null 39C tox = selectivity test: cytotoxicity in p53 null cells, nonpermissive temperature | H1299 p53-null (neo) cells, 39C, ATPlite viability, 24 h | Potency, µM (titrated, usually from 46.1 µM), for inactives: at the highest dose activity, negative = cell killing, most hits filed as cytotoxic | hit rate 0.97% among 55,000;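 further: 0% = DMSO only and -100% = full killing by 100 µM tamoxifen; nearly all actives have a fitted effect of over 50% in size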
#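 H1299 lung cancer cells, p53-null (H1299-neo) or expressing p53 A138V (H1299-p53A138V), were plated overnight at 37C, then exposed to compounds at up to 46 uM for 24 hr at 39C. Viability was read by ATP-based luminescence.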
# SKOV3 invasion = ovarian cancer metastasis inhibition, 3D TME model; SKOV3ip1-GFP adhesion/invasion on 3D omental model, fluorescence; Potency, µM (top dose mostly 45.8 µM), for the others: top-dose activity change, negative = inhibition, most hits filed as inhibitors; hit rate 0.1% among 46,000; AID 1963576;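 further: plate controls were DMSO wells for no effect and tomatine positive control wells for full effect; nearly all actives have a fitted effect of over 65% in size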
#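 Primary human omental fibroblast/mesothelial 3D culture pre-formed 48 h. SKOV3ip1-GFP cells added with compounds (0.36-46 umol/L), incubated 2 h RT/16 h 37 C, fixed; GFP cells quantified at 488/509 nm.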
# p53null 32C kill = selectivity test: cytotoxicity in p53 null cells, permissive temperature; AID 903; Potency, µM (doses to about 46.1 µM), inactives show at the top dose activity change, negative = cytotoxicity, actives largely listed as cytotoxic; hit rate 0.62% among 55,000; H1299-neo p53 null cells, ATP luminescence, 24 h, 32C;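 further: 0% = DMSO only and -100% = full killing by 100 µM tamoxifen; nearly all actives have a fitted effect of over 55% in size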
#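 Cytotoxicity: H1299-neo (no p53), 32C, 24 h treatment. Concentrations up to 46 uM. Readout cellular ATP, luminescence. Normalization to DMSO basal and tamoxifen 100 uM maximal kill.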
# S16 viability = cytotoxicity in S16 Pmp22-F2sN Schwann cells; hit rate 0.48% among 43,000; S16 Pmp22-F2sN Schwann cells viability, CellTiter-Glo, 24 h; Potency, µM (highest dose often 57.5 µM), for inactives: at the highest dose activity change, negative = cytotoxicity, most hits filed as cytotoxic; further: nearly all actives have a fitted effect of over 65% in size
#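 S16 Pmp22-F2sN Schwann cells (500-1,000/well) in phenol-red-free DMEM with 10% FBS received 23 nL compound by pin tool for 24 h at 37 °C. Viability was then read as CellTiter-Glo luminescence after 15 min at room temperature.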
# PMP22 txn = modulates PMP22 transcription in S16 Schwann cells; S16 Pmp22-F2sN Schwann cells (luciferase reporters placed in the Pmp22 gene), FLuc/NLuc coincidence luminescence, 24 h; Potency, µM (titrated, usually from 57.5 µM), inactives show top-dose activity change, negative = inhibition, usual class: inhibitors; AID 1508649; hit rate 2% among 43,000; active means clear falling dose curves in both reporters; inconclusive means both reporters move, but less clearly or upward; inactive means either reporter flat; the % is the NLuc reporter signal
#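 qHTS, 1536-well. Cells seeded, compounds added by pin tool, 24 h 37C. Nano-Glo reagent 1 (lysis/FLuc), 10 min RT, read; Stop&Glo, 10 min RT, read NLuc.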
# mTORC1 inh = mTORC1 pathway inhibition measured by phospho-rpS6; Tsc2-/- p53-/- MEF, phospho-rpS6 immunofluorescence/PI, 24 h; Potency, µM (top dose mostly 38.3 µM), inactives show top-dose activity change, negative = inhibition, most hits filed as inhibitors; hit rate 0.78% among 44,000; AID 493208;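 further: plate controls were DMSO for no effect and rapamycin for full effect; nearly all actives have a fitted effect of over 50% in size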
#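 Compounds act on Tsc2-/-, p53-/- fibroblasts carrying an empty vector for 24 h before fixation and dual staining for phospho-S6 and DNA (propidium iodide). Values are percentages of cells above a rapamycin-defined pS6/PI threshold.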
# * marks the source's active call; other numbers are inactive results; i = inactive; ? = inconclusive; . = no result shown; [ ] = another dose, or the depositor's remark. In the library only some 3% were active in any assay of this set; here they are far more common. Unless noted, the call rests on the fitted dose curve; in most records, active means well fitted curve in the direction sought with a large enough effect; inconclusive means small, poorly fitted or top-dose-only effect, or another doubt; inactive means no such curve, though single readings can be large; an effect the other way counts as inactive or inconclusive. Unless noted, on the % scale 0 is the no-effect control and ±100 the full control effect; potency means the concentration at half of the fitted maximal effect.
SMILES,p53null 39C tox,SKOV3 invasion,p53null 32C kill,S16 viability,PMP22 txn,mTORC1 inh
O=S(=O)(c1ccccc1)c1nc(-c2ccc(F)cc2)oc1N1CCCCCC1,20%,0%,17%,?,?,2%
COc1ccc(F)cc1S(=O)(=O)NCC(c1ccco1)S(=O)(=O)c1cccs1 (stereo not given),-29%,9%,7%,13µM*,9.5µM*,-12%
CCN(CC)CCn1c(=N)n(CC(O)COc2ccccc2C)c2ccccc21 (stereo not given),18µM*,?,-2%,28µM*,?,12µM*
Oc1cccc(C(Nc2ccccn2)c2ccc3cccnc3c2O)c1Cl (stereo not given),4µM*,-4%,?,.,.,?
CC(=O)O[C@]1(C(C)=O)CC[C@H]2[C@@H]3C=C(Cl)C4=CC(=O)[C@@H]5C[C@H]5[C@]4(C)[C@@H]3CC[C@@]21C,.,-21%,.,.,.,.
O=C(Nc1nc2c(s1)CCCC2)c1ccc2ncsc2c1,11µM*,.,13µM*,.,.,.
Cc1cccc(Cn2c(Cc3ccccc3)nc3ccccc32)c1,20µM*,-2%,51%,13%,-3%,2%
CCOc1ccccc1NS(=O)(=O)c1ccc2oc(=O)c3ncn(C)c3c2c1,20µM*,?,-18%,.,.,-1%
Cc1cn2c(=O)cc(COC(=O)c3cccc(NC(=O)c4ccc(C(C)(C)C)cc4)c3)nc2s1,0.79µM*,i,2.5µM*,9%,3%,8%
Cc1ccc(C)c(S(=O)(=O)NCC(c2ccco2)S(=O)(=O)c2ccc(F)cc2)c1 (stereo not given),?,1%,39%,2%,-5%,7.4µM*
C=CC(=O)N1CCc2ccc(-n3c(=O)ccc4cnc5ccc(-c6cnn(C)c6)cc5c43)cc21,.,4%,.,.,.,.
CCOc1ccc(S(=O)(=O)Nc2ccc3oc(C)c(C(=O)OCCOC)c3c2)cc1,13%,-10%,12%,1%,?,-30%
COC(=O)c1c(C)oc2ccc(N(C(=O)c3ccncc3)S(=O)(=O)c3cc(C)ccc3C)cc12,91%,i,78%,?,12µM*,?
CC(C)(C)c1ccc(C(=O)Nc2ccc(C(=O)OCc3cc(=O)n4ccsc4n3)cc2)cc1,2µM*,-9%,?,?,?,13%
COc1ccc(-c2noc(CSc3nnc(-c4ccncc4)n3-c3ccc(OC)cc3)n2)cc1,10%,-9%,7%,?,2.4µM*,-3%
CNC(=O)c1cc(COc2nnc(Nc3ccc(Cl)cc3)c3ccoc23)ccn1,.,-10%,.,.,.,.
Fc1ccccc1Cc1cn2cc(-c3ccc(Cl)cc3)nc2s1,?,i,?,14%,-10%,0%
COc1ccc(-n2nc3c(N4CCC(C(=O)NCCc5ccccc5)CC4)nnc(C)c3c2C)cc1,-4%,5%,-1%,-3%,6%,1%
Cn1c(Nc2ccc(C(F)(F)F)cc2)nc2cc(Oc3ccnc(-c4ncc(C(F)(F)F)[nH]4)c3)ccc21,.,29%,.,.,.,.
COc1ccccc1N1CCN(C(CNC(=O)C(=O)NCc2cccnc2)c2cccnc2)CC1 (stereo not given),20µM*,23%,?,-6%,?,-1%
CC(C)CCNC(=O)c1ccc2c(c1)nc1n2CCCCC1,6.3µM*,-3%,7.9µM*,1%,-15%,0%
COc1ccc(NC(=O)c2cccc(NC(=O)C(C)C)c2)c([N+](=O)[O-])c1,.,.,-24%,.,.,.
COc1ccccc1Nc1nn2c(=O)c3ccc(C(=O)NCc4ccc(F)cc4)cc3nc2s1,4µM*,-14%,-12%,14µM*,4.6µM*,-10%
CCCC(=O)OC1=CN(Cc2ccccc2)S(=O)(=O)c2ccccc21,1%,1%,-3%,3%,-11%,16µM*
O=C(NCCc1ccccc1)c1ccc2c(c1)nc1n2CCOC1,10µM*,-5%,7.9µM*,2%,-3%,-19%
SMILES,p53null 39C tox,SKOV3 invasion,p53null 32C kill,S16 viability,PMP22 txn,mTORC1 inh
COc1ccc(NS(=O)(=O)c2cc(Br)cc3c2N(C(=O)C2CC2)CC3)cc1OC,13%,0%,-20%,-14%,14µM*,?
CC(C)Cn1c(-c2cccc(Br)c2)nc2ccccc21,-3%,0%,16%,-16%,?,0%
CO[C@@H](C(=O)N1Cc2[nH]nc(NC(=O)c3ccc(N4CCN(C)CC4)cc3)c2C1)c1ccccc1,.,13µM*,.,.,.,.
COc1cccc(-n2c(=O)[nH]cc(C(=O)Nc3ccc4c(c3)OCCO4)c2=O)c1,21%,.,18%,.,.,.
Cc1ccc(-c2cnc(C3CC3)o2)cc1S(=O)(=O)Nc1cccc(C#N)c1,4%,-22%,-15%,?,?,0%
CC(C)Nc1ncnc2c1cnn2-c1ccccc1,?,.,11µM*,.,.,.
Cc1ccc(C2=CC(c3ccccc3C)n3c(nc4ccccc43)N2)cc1 (stereo not given),?,8%,1.3µM*,?,?,-7%
CCc1ccc(-c2cn3nc(CC)sc3n2)cc1,10µM*,-22%,13µM*,5%,-25%,?
CCc1ccc(NC(=O)C2CCN(c3nn4cc(-c5ccc(OC)cc5)nc4s3)CC2)cc1,-7%,i,0%,-7%,-30%,-5%
CCCOc1ccc(-c2nc3ccccc3c(=O)o2)cc1,5µM*,i,16µM*,8%,-2%,5%
Cc1ccc(NC(=O)c2ccccc2O)cc1,10µM*,.,13µM*,.,.,.
COc1cc2c(Oc3ccc4[nH]c(C)cc4c3F)ncnc2cc1OCCCN1CCCC1,.,8%,.,.,.,.
COc1ccc(C(=O)COC(=O)c2cccc(NC(=O)c3ccc(OC)c(OC)c3)c2)cc1,?,-7%,16µM*,-4%,-13%,-18%
Cc1ccc(OCC(=O)NCC2(N3CCN(C)CC3)CCCCC2)cc1C,-19%,4%,0%,-14%,?,?
CCn1c(=O)c(C(=O)Nc2ccc(C(C)=O)cc2)nc2ccccc21,10µM*,i,10µM*,-6%,4%,-1%
Cc1nc2c(-c3ccccc3)c(C)[nH]n2c(=O)c1Cc1ccc(Br)cc1,.,?,.,10µM*,9.5µM*,?
COC(=O)C1=CO[C@@H](O)[C@@H]2C(CO)=CC[C@@H]12,.,-6%,.,.,.,.
Cc1ccc(NC(=O)CSc2ccc(-c3ccccn3)nn2)cc1F,-10%,-18%,-18%,-22%,-47%,15µM*
CNC(=O)c1ccc(Nc2cc(Nc3ccccc3S(=O)(=O)C(C)C)c3cc[nH]c3n2)nc1,.,-2%,.,.,.,.
